# DRD3 antagonist: D3 dopamine receptor (human) antagonism. P35462. D3R cells, DiscoveRx beta-arrestin luminescence, antagonist mode; active compounds read low. max response, negative = inhibition, %. actives 2.5% (n = 360,000). AID 652054; in the data active means max response below about -50%; inconclusive means no clear call, values can overlap the other calls
#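 Cells expressing the human receptor were seeded at 1500 cells/well, incubated overnight at 37 degrees C in 5% CO2, then exposed to library compounds with dopamine controls for 90 minutes at 37 degrees C before luminescent detection.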
# TDP1 cell noCPT: qHTS for Inhibitors of human tyrosyl-DNA phosphodiesterase 1 (TDP1): qHTS in cells in absence of CPT. DT40 Tdp1-/- hTDP1 cells, no CPT, ATP luminescence, 48 h. Potency, µM (doses to about 46.2 µM), most hits filed as inhibitors. actives 15% (n = 420,000). AID 686978, 2013; further: nearly all actives have a fitted effect of over 55% in size
#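 Chicken DT40 Tdp1-/- cells stably complemented with human TDP1 were seeded at 400 cells/well with DMSO in place of 20 nM camptothecin. After compound pinning, cells grew at least 48 hr at 37 °C; viability read by CellTiter-Glo luminescence.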
# ClpP mod: qHTS Assay for Activators of ClpP; purified B. subtilis ClpP, FRET peptide cleavage, 20 min; Potency, µM (highest dose often 57.5 µM); actives 1.9% (n = 340,000); AID 651965, 2013; active means well fitted falling curve with a large enough effect; inconclusive means small, poorly fitted or top-dose-only effect; inactive means no such curve, though single readings can be large or run the other way; further: the source files actives as falling curves though it sought activators and does not explain the sign; nearly all actives have a fitted effect of over 65% in size
# Target sequence (P80244 whole entry, looked up): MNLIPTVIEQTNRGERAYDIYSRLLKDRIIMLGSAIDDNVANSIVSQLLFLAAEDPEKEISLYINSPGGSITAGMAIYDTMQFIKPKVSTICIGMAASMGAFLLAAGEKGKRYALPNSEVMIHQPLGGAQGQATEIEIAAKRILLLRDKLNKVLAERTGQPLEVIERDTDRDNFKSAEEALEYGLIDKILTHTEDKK
#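 Purified B. subtilis ClpP, 10 microg/mL final in Tris/HCl pH8 with KCl, BSA, glycerol and Tween-20, cleaved an Abz/nitrotyrosine-quenched decapeptide. Fluorescence (ex 320, em 430) was read at 0 and 20 min at room temperature. Delta was normalized to 5.8 microM ADEP and DMSO/no-enzyme controls.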
# IL-1B inflam inh: inflammasome signaling inhibition, IL-1 beta readout; activity change, % at 57.5 µM; THP-1 LPS/ATP IL-1B secretion, AlphaLISA, 16 h; active compounds read low; AID 743279; actives 4.7% (n = 360,000); in the data active means activity change below about -50%; inconclusive means mostly about -30% to -49%
#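 THP-1 cells pretreated 1 hr with compounds (up to 57.5 uM final), then stimulated with LPS (250 ng/mL final) plus ATP (1.25 mM final); secreted IL-1B measured by AlphaLISA after 16 hr, decreased signal indicating inhibition.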
# DT40 TDP1 CPT: DT40-hTDP1 cell growth loss with CPT; chicken DT40 Tdp1-/-;hTDP1 cells + 20 nM CPT, ATP luminescence, 48 h; Potency, µM (series often up to 46.2 µM), usual class: inhibitors; actives 12% (n = 420,000); AID 686979; further: nearly all actives have a fitted effect of over 55% in size
#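 Cell growth measured by CellTiter-Glo luminescence after a minimum 48 h, 37 C compound exposure with 20 nM CPT in Tdp1-knockout DT40 cells stably expressing hTDP1, seeded 400/well; qHTS titration format.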
# D3 ag: agonists of human D3 dopamine receptor | AID 652048 | max activation, % | actives 0.58% (n = 410,000) | D3R DiscoveRx beta-arrestin cells, luminescence, 90 min; in the data active means max activation above about 30%
#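 Cells at 1500/well, incubated overnight, then treated with pinned compounds (dopamine as control) for 90 min at 37 degrees C. DiscoveRx reagent added for 30 - 60 minutes at room temperature; luminescence read.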
# Hits are given with their value; – = inactive; ? = inconclusive; · = no result given; ! = a repeat was not active. Rows were chosen to be rich in hits. Some 21% of all compounds tested hit in one or more screens of this group. Unless noted, the call rests on the fitted dose curve; in most records, active means well fitted inhibition curve with a large enough effect; inconclusive means small, poorly fitted or top-dose-only effect; inactive means flat fitted curve, though single readings scatter.
SMILES,DRD3 antagonist,TDP1 cell noCPT,ClpP mod,IL-1B inflam inh,DT40 TDP1 CPT,D3 ag
Cc1cccc(C(=O)NC(=S)NNC(=O)c2ccc(Cl)cc2)c1,–,?,–,–,?,–
Cc1cccc(C)c1N1CCN(S(=O)(=O)N(C)C)CC1,–,?,·,–,?,–
Cc1ccc(CNC(=O)CCCN2C(=O)CCn3nc(-c4cn(C)c5ccccc45)cc32)cc1,·,–,–,·,–,–
Cc1ccc(NC(=O)COc2ccc3oc4c(c3c2)CCCC4)nc1,–,8.2µM,–,–,?,–
CCN1CCN(c2cc(C)c3cc(NC(=O)c4ccc5c(c4)OCO5)ccc3n2)CC1,–,14.6µM,–,–,11.6µM,–
Cc1ccc(S(=O)(=O)c2nc(-c3cccs3)oc2N2CCC(C)CC2)cc1,·,10.3µM,–,·,23.1µM,–
COc1ccc(C=C2SC(=S)NC2=O)c(OC)c1OC,?,?,–,?,?,–
CCOC(=O)C1(CCOc2ccccc2)CCN(Cc2ccc(O)c(Cl)c2)CC1,-69,13µM,–,–,16µM,–
COC(=O)c1sc(NC(=O)c2ccc(Cn3cc(Cl)cn3)o2)c(C#N)c1C,?,?,–,–,16µM,–
Cn1cccc1C(=O)N1CCC2(CC1)CCN(c1cccc(-c3ccccc3)c1)CC2,·,?,·,·,16µM,·
CC(O)[C@H]1CNCCN1CC1(c2ccccc2)CC1 (some centres not stated),–,–,–,–,–,–
COC(=O)c1ccc(COC(=O)[C@@H]2CC(O)CN2S(=O)(=O)c2ccccc2[N+](=O)[O-])cc1 (some centres not stated),–,–,–,-97,–,–
CC(C)(C)CC(=O)NC(=S)NCc1ccccc1,–,–,–,–,?,–
Cc1ccc(-c2nc3cc(NC(=O)C(C)C)ccc3o2)cc1C,–,?,28µM,–,?,–
O=c1ccc(-c2ccc(S(=O)(=O)Nc3ccc(F)cc3)o2)n[nH]1,–,–,–,–,–,–
O=S(=O)(c1ccccc1)C1(C2CC(c3ccccc3)=NO2)CC(O)C1 (configuration not stated),–,–,–,–,?,–
CC(N)(COP(=O)(O)O)C(=O)O (configuration not stated),·,–,·,·,–,·
Cc1cc(C)c(S(=O)(=O)Nc2ccc3oc4c(c3c2)CCCC4)cc1C,·,?,–,·,16.4µM,–
Cc1cccc2c1cnn2C(=O)Nc1ccccc1Cl,–,?,–,–,?,–
CCOC(=O)c1cnc2c(Cl)c(Cl)ccc2c1N1CCN(C)CC1,–,–,–,-50,–,–
CN(C)c1nc(-c2ccccc2)cc(C(F)(F)F)c1C#N,–,–,32µM,–,–,–
CS(=O)(=O)Nc1cccc(C2=NN(C(=O)c3ccccc3)C(c3cccs3)C2)c1 (configuration not stated),–,?,–,–,20.6µM,–
CCc1c(C)nc(N2CCOCC2)[nH]c1=O,–,–,–,–,–,–
CCOc1ccccc1C(=O)N(C)CC(=O)Nc1ccc(OC)cc1,–,–,–,–,–,–
COc1ccc(N2CCN(C(=O)COCc3cc(-c4ccc5c(c4)OCO5)on3)CC2)cc1,–,18µM!,–,–,?,–
SMILES,DRD3 antagonist,TDP1 cell noCPT,ClpP mod,IL-1B inflam inh,DT40 TDP1 CPT,D3 ag
COc1ccc(OC)c(CNC(=O)c2cc3c(-c4ccc(OC)c(OC)c4)nn(C)c3s2)c1,·,8.2µM,–,·,?,–
COc1ccc(NC(=S)N2CCC(C(=O)c3ccc(F)cc3)CC2)cc1,–,–,–,–,?,–
CCOc1ccc(N2CC(c3nc4ccccc4n3CCOc3ccc(CC)cc3)CC2=O)cc1 (configuration not stated),·,?,–,·,?,–
Cc1ccc(C)c(NC(=O)CCc2nc3cccnc3n2Cc2cccs2)c1,·,21µM,–,·,18µM,–
COc1ccc(OCc2nc3ccc(S(=O)(=O)Nc4ccccc4Cl)cc3[nH]2)cc1,–,?,–,-51,?,–
COc1ccc(N2CCN(Cc3nc4scc(-c5ccccc5)c4c(=O)[nH]3)CC2)cc1,–,–,–,–,?,–
Cn1c(CCN2CCCCC2)nc2cc(NC(=O)COc3ccc([N+](=O)[O-])cc3)ccc21,–,18µM,–,?,–,–
O=C(NCc1ccncc1)c1cccc(S(=O)(=O)Nc2ccc(SC(F)F)cc2)c1,–,?,–,–,–,–
COc1cc(/C=C2\SC(c3ccc(C)cc3)=NC2=O)cc(OC)c1O,-53.5,?,–,–,–,–
O=C1[C@H]2[C@@H](c3ccc(Cl)cc3)N3C(=O)N(c4cccc(Cl)c4)C(=O)[C@@]3(Cc3ccccc3)[C@H]2C(=O)N1C1CCCCC1,–,11.6µM,–,–,10.3µM,–
